Screening data from PubChem.
KCNQ2 enhance = enhances the rat KCNQ2 potassium channel; O88943; CHO-K1 KCNQ2, FluxOR thallium flux fluorescence; stronger effect = higher value; B-score at 10 µM; actives 0.54% (n = 310,000); AID 2239;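 active means fluorescence ratio B-score at least 3 SD of library B-scores, with initial fluorescence B-score within 3 of them, cut at about 5.3 in these data; same plate scores as AID 2156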;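 further: B-score of peak minus minimum over baseline fluorescence ratio after K+ and Tl+ stimulus; positive B-score means potentiation of KCNQ2 with more thallium influx and brighter signal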
Target sequence (O88943 whole entry, looked up): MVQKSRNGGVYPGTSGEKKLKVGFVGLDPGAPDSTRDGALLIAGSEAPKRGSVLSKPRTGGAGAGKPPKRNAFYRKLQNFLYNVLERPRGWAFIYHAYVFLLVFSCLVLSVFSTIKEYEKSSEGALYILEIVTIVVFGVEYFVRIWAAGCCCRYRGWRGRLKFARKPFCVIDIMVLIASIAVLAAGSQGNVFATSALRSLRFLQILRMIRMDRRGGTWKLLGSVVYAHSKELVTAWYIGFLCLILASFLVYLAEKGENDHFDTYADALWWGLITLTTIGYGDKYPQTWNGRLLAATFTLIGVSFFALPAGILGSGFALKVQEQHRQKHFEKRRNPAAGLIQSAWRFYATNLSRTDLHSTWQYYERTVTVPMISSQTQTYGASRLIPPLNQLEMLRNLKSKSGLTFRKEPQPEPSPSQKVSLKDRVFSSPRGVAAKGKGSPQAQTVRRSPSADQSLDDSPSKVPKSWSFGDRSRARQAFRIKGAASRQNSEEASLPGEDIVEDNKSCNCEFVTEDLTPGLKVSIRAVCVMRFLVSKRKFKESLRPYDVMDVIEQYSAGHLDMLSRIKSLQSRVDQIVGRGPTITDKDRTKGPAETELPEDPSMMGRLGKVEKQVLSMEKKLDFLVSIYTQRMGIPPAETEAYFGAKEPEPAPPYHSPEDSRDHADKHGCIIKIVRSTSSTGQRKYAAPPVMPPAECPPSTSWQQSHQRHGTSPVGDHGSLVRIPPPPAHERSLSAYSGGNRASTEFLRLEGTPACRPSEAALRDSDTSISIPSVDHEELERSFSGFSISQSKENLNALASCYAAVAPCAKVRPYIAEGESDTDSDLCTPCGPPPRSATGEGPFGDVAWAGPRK
KCNQ2 block = KCNQ2 (rat) channel inhibition; O88943; CHO-K1 KCNQ2, FluxOR thallium flux, 20 min; stronger effect = lower value; B-score at 10 µM; actives 1.1% (n = 310,000); AID 2156;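 active means fluorescence ratio B-score at most minus 3 library SDs, with starting brightness B-score within 2 library SDs, cut at about -5.5 in these data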
Starred values were filed as active, the others as inactive; i = inactive; . = no result shown. Hits are enriched below; roughly 1.6% of the tested compounds scored in any of these assays.

SMILES	KCNQ2 enhance	KCNQ2 block
COC(=O)Cn1c2ccc(OC)cc2c2nc3ccccc3nc21	-5.71	-5.71*
C=CCNC(=S)Nc1sc2c(c1C(=O)OCC)CCN(C(=O)OCC)C2	.	i
NS(=O)(=O)c1ccc(CNC(=O)CCSCCC(=O)NCc2ccc(S(N)(=O)=O)cc2)cc1	0.79	i
O=C(NCC(=O)N1CCN(c2ccccc2O)CC1)c1ccc2c(c1)OCO2	0.52	i
Cc1ccc(S[C@@H](CCN2CC[C@H](C(C)(C)C)CCC2=O)c2ccccc2)cc1	-5.82	-5.82*
CC(C)CC(O)(c1ccccc1)C(CN1CCOCC1)c1ccccc1 (configuration not stated)	.	i
CCN(Cc1ccccc1)C(=O)c1cc(-c2ccc(OC)c(OC)c2)nc2ccccc12	-6.42	-6.42*
CCOC(=O)c1oc2ccccc2c1NC(=O)c1ccc(Cl)s1	-7.56	-7.56*
CSCCC1NC(=S)N(Cc2ccccc2)C1=O (configuration not stated)	1.27	i
CC12CCC(=O)N1C(C(=O)Nc1nc(-c3ccccc3Cl)cs1)CS2 (configuration not stated)	.	i
CC(NC(=O)CC12CC3CC(CC(C3)C1)C2)C(=O)O (configuration not stated)	1.22	i
CCCc1nc(SCC(=O)N2CCCCCC2)c2c(=O)n(C)c(=O)n(C)c2n1	19*	i
CC(C(=O)N1CCc2ccccc21)N1CCN(c2cccc(C(F)(F)F)c2)CC1 (configuration not stated)	.	i
Cc1cccc(N2CCN(C(=O)C(C)n3nc(C)n4c(cc5occc54)c3=O)CC2)c1C (configuration not stated)	-6.11	-6.11*
O=C(NN=C(Cc1ccccc1)Cc1ccccc1)c1ccc(F)cc1	-5.62	-5.62*
c1ccc2c(Nc3nc4c(s3)CCCC4)cccc2c1	-7.44	-7.44*
Cc1cc(=O)[nH]c2ccccc12	.	i
CCC(C)(C)n1nnnc1C(c1cc2ccc(OC)cc2[nH]c1=O)N1CCc2ccccc21 (configuration not stated)	-6.11	-6.11*
CCCCOc1ccc(N2CC(C(=O)NCc3ccco3)CC2=O)cc1 (configuration not stated)	.	i
COc1cc(/C=C2\SC(=S)N(NC(=O)c3ccccc3O)C2=O)ccc1O	.	i
Cc1nnc(NC(=O)CCC(=O)NC2CCCCCCC2)s1	0.89	i
CCOc1ccccc1NC(=O)COC(=O)CCOc1cc(C)ccc1C	0.32	i
O=c1c2cc(Cl)ccc2[nH]c(=S)n1Cc1cccs1	5.3*	i
CCOc1ccc(OCCC(=O)N(CC)CC(=O)Nc2ccccc2C(F)(F)F)cc1	.	i
CCn1c(CNc2cccc(Cl)c2)nnc1SCC(=O)OC1CCCCC1	.	i
SMILES	KCNQ2 enhance	KCNQ2 block
CNc1nc(N)c(C(=O)C23CC4CC(CC(C4)C2)C3)s1	.	i
CC(C)c1ccc(NC(=O)C(c2ccccc2)N(C)C(=O)c2cnccn2)cc1 (configuration not stated)	0.26	i
Cc1oc(-c2ccccc2)nc1CS(=O)CC(=O)NC1CCCC1 (configuration not stated)	.	i
NC(=O)c1cccnc1Oc1ccc(Cl)cc1	.	i
Cc1nn(Cc2ccc(C(=O)N3c4ccc(F)cc4CCC3C)o2)c(C)c1Br (configuration not stated)	-7.57	-7.57*
CC1C(=O)C(C)C(c2ccc3c(c2)OCO3)NC1c1ccc2c(c1)OCO2 (configuration not stated)	.	i
COc1ccc(S(=O)(=O)Cc2ccc(C(=O)NCc3ccccc3OC)o2)cc1	.	i
COc1ccc(CCNC(=O)c2ccc3c(c2)S(=O)(=O)N=C2CCCCCN23)cc1	.	i
NS(=O)(=O)c1ccc(N=Nc2ccc(O)c3ncccc23)cc1	0.44	i
CCOC(=O)C[C@H]1c2ccc(C(F)(F)F)cc2S(=O)(=O)N1c1cccc(OC)c1	0.37	i
CCN(CC)CCN(Cc1cc2cc3c(cc2[nH]c1=O)OCO3)C(=S)NC	0.71	i
O=c1c2ccccc2nc(-c2ccccc2Cl)n1O	.	i
Cc1ccccc1C(=O)c1cccn1CC(=O)NCc1ccccc1	.	i
CC(NC(=O)C1CCC1)c1ccc(Br)cc1 (configuration not stated)	0.98	i
O=C(NN=C1c2ccccc2-c2ccccc21)c1cccc(Br)c1	17.1*	i
CCOC(=O)CNC(=O)c1ccc(Br)s1	.	i
CCSC1(SCC)N=C(N)C2(C#N)C(c3ccc(F)cc3)C12C#N (configuration not stated)	-5.87	-5.87*
Cc1ccc(OCC(=O)N(C)CC(=O)Nc2cccc(F)c2)cc1	0.05	i
Cc1sc2ncnc(SCC(=O)N3CCN(C(=O)c4ccco4)CC3)c2c1C	0.17	i
CC(C)(c1ccccc1)c1ccc(OCCn2cnc3ccccc3c2=O)cc1	-7.41	-7.41*
C/C(CC(=O)Nc1cc(C)ccn1)=N\NC(=O)c1cccc(C)c1O	0.41	i
CCOC(=O)c1c(C(=O)OCC)c(C)n(CCc2ccccc2)c1C	-5.81	-5.81*
Cc1occc1C(=O)Nc1cccc([N+](=O)[O-])c1C	1.92	i
Cn1c(CSc2ncccn2)nnc1SCC(=O)N1CCCC1	-6.3	-6.3*
N#CCC(=O)N/N=C\c1cc(Br)ccc1OC/C=C/c1ccccc1	.	i
SMILES	KCNQ2 enhance	KCNQ2 block
CN(CC1CCCN(CCc2cccc(C(F)(F)F)c2)C1)C(=O)c1cc2ccccc2o1 (configuration not stated)	-6.97	-6.97*
C=CCNCCOc1c(C)cc(C)cc1Cl	1.72	i
Cc1ccc(C2(CCNCc3ccco3)CCOC(C(C)C)C2)cc1 (configuration not stated)	.	i
O=C(Nc1cc(NC(=O)c2ccccc2F)ccc1Cl)c1ccccc1	0.71	i
CCCn1c(SCC#N)nc2c(c1=O)C1(CCCC1)Cc1ccccc1-2	-6.39	-6.39*
O[C@@H]([C@H](O)[C@H](O)CBr)[C@H](O)CBr	0.62	i
O=C(O)c1ccccc1C(=O)Nc1ccc(Oc2cccc3ccccc23)cc1	0.74	i
Cc1c(OC(C)C(=O)N2C[C@H]3C[C@@H](C2)c2cccc(=O)n2C3)ccc2c3c(c(=O)oc12)CCCC3 (some centres not stated)	.	i
COc1ccc2cc(CCNC(=O)c3ccc(S(=O)(=O)N4CCOCC4)cc3)c(=O)[nH]c2c1	.	i
Cc1cc(C)c2nc(N3CCC(C(=O)NCCCN4CCCCC4)CC3)sc2c1	-6.49	-6.49*
CCn1c(C)c(C)c2cc(C(=O)Nc3cccc(Cl)c3)ccc21	-6.57	-6.57*
CN1C(=O)Cc2cc(S(=O)(=O)Nc3ccc(Cl)cc3)ccc21	0.69	i
Cc1ccc2nc(NC(=O)C3CCN(C(=O)c4ccc(F)cc4)CC3)sc2c1	0.4	i
CC(C)(C)OC(=O)N1CCC(CC2CC(c3cccc(Br)c3)=NO2)(C(=O)NCC2CCCCC2)CC1 (configuration not stated)	-8.07	-8.07*
O=C(CSc1nnc(C2CCCCC2)n1-c1ccccc1)NCc1ccco1	-5.57	-5.57*
Cc1ccccc1CNC(=O)C1CCC(=O)N(Cc2cccc(F)c2)C1 (configuration not stated)	-6.32	-6.32*
